Hits are enriched below; roughly 2.7% of the tested compounds scored in any of these assays.
CHT block = human CHT choline transport inhibition. Q9GZV3. CHT-expressing cells, membrane potential dye, choline response; stronger effect = lower value. B-score at 10 µM. 0.86% of 310,000 active;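 active = B-score over 3 SD under the library average, and starting fluorescence ratio not unusually high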;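 also: choline stimulus applied at its EC90 after an EC20 pre-addition; B-score computed on integrated fluorescence ratio after choline addition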
CHT allo act = allosterically activates the human high affinity choline transporter | CHT-expressing cells, membrane potential dye, choline EC20; stronger effect = higher value; LV-AA mutant CHT in HEK293 cells | 0.49% of 310,000 active | AID 488977 | B-score at 10 µM;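 active = initial fluorescence not abnormally high and integrated response B-score, plate-corrected, over 3 SD above library mean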
ANO1 activ = mouse TMEM16A channel activation, primary screen; Q8BHY3; HEK293 TMEM16A/YFP-H148Q/I152L, iodide quench fluorescence; stronger effect = lower value; B-score at 10 µM; 0.3% of 340,000 active; AID 623877;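 active = fluorescence-ratio B-score plate-corrected deviation score at least 3 library SD below zero, with starting fluorescence score within 5 deviations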;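 also: channel opened by trigger with iodide after compound preincubation; score built on the fluorescence ratio of max minus min over baseline; more negative score means more quench and so TMEM16A activation or potentiation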
Target sequence (Q8BHY3 whole entry, looked up): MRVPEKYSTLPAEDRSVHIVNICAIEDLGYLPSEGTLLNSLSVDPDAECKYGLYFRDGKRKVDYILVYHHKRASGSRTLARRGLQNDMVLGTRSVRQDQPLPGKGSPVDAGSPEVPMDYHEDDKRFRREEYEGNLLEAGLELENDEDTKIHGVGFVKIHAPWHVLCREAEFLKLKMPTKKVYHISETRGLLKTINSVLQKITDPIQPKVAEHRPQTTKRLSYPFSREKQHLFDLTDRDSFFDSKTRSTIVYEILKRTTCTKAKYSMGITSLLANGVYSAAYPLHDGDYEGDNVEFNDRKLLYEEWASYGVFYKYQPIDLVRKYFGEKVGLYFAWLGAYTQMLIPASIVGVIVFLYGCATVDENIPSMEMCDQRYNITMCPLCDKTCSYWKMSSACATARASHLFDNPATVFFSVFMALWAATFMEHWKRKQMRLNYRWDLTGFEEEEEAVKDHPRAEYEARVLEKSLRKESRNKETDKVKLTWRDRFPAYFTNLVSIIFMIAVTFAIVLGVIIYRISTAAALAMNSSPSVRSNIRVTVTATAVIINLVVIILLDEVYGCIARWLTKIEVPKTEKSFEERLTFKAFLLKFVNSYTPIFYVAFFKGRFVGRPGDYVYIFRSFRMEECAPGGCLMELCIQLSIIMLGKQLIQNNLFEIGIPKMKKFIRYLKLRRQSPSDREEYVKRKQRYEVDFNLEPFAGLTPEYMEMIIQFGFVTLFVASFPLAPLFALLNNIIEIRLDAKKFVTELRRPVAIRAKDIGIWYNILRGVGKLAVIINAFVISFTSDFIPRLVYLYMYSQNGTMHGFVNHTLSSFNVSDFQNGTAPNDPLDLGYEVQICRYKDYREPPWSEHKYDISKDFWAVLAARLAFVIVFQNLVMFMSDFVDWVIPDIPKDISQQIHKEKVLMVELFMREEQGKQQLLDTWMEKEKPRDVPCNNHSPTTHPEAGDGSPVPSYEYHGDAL
IDE cell activ = boosts human insulin-degrading enzyme activity in HEK cells; P14735; FAbeta-B cleavage, fluorescence polarization; 0% vehicle, 100% cell-free pure enzyme wells; activation, % at 5.96 µM; 0.073% of 340,000 active; AID 493087;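 active = activation above the mean of all tested compounds plus 3 SD, set per screening campaign, cut at about 17% in these data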
ANO1 block = mouse TMEM16A channel inhibition, primary screen | HEK293 TMEM16A/YFP iodide influx fluorescence, ionomycin | normalized B-score (activity score, 25-100; higher = stronger inhibition) at 10 µM | AID 588511 | Q8BHY3 | 1.2% of 310,000 active;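 active = ratio plate-corrected score three or more library SD toward inhibition, starting fluorescence score within five deviations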;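 also: score derived from kinetic fluorescence span divided by baseline fluorescence per well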
IDE inh = inhibitors of human insulin-degrading enzyme in cells; P14735; HEK cells, FAbetaB cleavage, fluorescence polarization; inhibition, % at 5.59 µM; 0.41% of 320,000 active; AID 434962;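 active = percent inhibition above the average of all tested compounds plus 3 SD, set per screening campaign, cut at about 16% in these data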;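 also: IDE supplied by intact live HEK cells; FP after avidin binding of uncleaved biotin substrate so inhibition keeps polarization high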
Large screens that a line does not name were inactive.

O=C(NC1CCCC1)c1cnn2c(C(F)(F)F)cc(-c3ccc4c(c3)OCO4)nc12	IDE cell activ 18.6
NC(=O)c1cc2cc(Br)ccc2oc1=NCc1ccccc1	ANO1 activ -8.5
Cc1ccc(Nc2c(-c3ccc(N4CCOCC4)cc3)nc3ncccn23)cc1	none
CSc1ncccc1C(=O)OCC(=O)c1ccccc1Br	ANO1 activ -23
C=C1/C(=C\C=C2/CCC[C@]3(C)[C@@H]([C@H](C)CCCC(C)(C)O)CC[C@@H]23)C[C@@H](O)C[C@@H]1O	ANO1 block 100 (no result: ANO1 activ, IDE cell activ)
CCc1ccc(/C=C2\SC(=S)N(CCCC(=O)Nc3ccccc3C(=O)O)C2=O)cc1	ANO1 block 100
Cc1cccc(NC(=O)C2CCN(C(=O)c3ccc(F)cc3)CC2)n1	none
CCC1CCCCN1C(=O)c1cccc(S(=O)(=O)Nc2cc(C(F)(F)F)ccc2Cl)c1 (configuration not stated)	ANO1 block 25
COc1ccc(/C=C2\SC(N)=NC2=O)cc1Br	none
CC(C)CC(=O)N(c1nnc(-c2cccnc2)s1)C1CCCC1	none
CN(CC(=O)Nc1cccc(F)c1)C(=O)c1ccc(N2CCCCCC2)c([N+](=O)[O-])c1	none
COc1ccc2c(-c3ccc(S(N)(=O)=O)cc3)c(-c3ccc(S(C)(=O)=O)cc3)sc2c1	none (no result: CHT block, CHT allo act, ANO1 activ, ANO1 block)
CCCCn1c(N)c(N(CC(C)C)C(=O)c2ccc(C)c(S(=O)(=O)N3CCCCC3)c2)c(=O)[nH]c1=O	none
COc1ccccc1CN1C[C@@H]2C[C@@H](C3=Cc4cccc(OC)c4OC3)N3CCC[C@@]23C1=O	ANO1 activ -4.7
COC(=O)c1cc(C(=O)c2ccc(C(C)(C)C)cc2)c[nH]1	ANO1 block 25
CS(=O)c1nc(-c2ccc(Br)cc2)cc(-c2ccccc2)c1C#N (configuration not stated)	ANO1 block 100
O=c1[nH]c(=S)[nH]cc1Oc1ccccc1	none (no result: CHT block, CHT allo act, ANO1 block, IDE inh)
CC(=O)NCCNC(=O)c1ccc(NC2=NC3CS(=O)(=O)CC3S2)cc1 (configuration not stated)	ANO1 activ -12
CCOc1cc(N2CCOCC2)c(OCC)cc1NC(=O)COC(=O)c1ccc(Cl)cc1N	none (no result: CHT block, CHT allo act, ANO1 block)
Cc1ccc(S(=O)(=O)/N=C/c2cc(Br)ccc2O)cc1	IDE cell activ 23
O=C(CSc1ccc([N+](=O)[O-])cc1)Nc1nnc(C2CC2)s1	none (no result: CHT block, CHT allo act, ANO1 block)
CCc1nc(N=C(N)N)nc2ccccc12	none (no result: ANO1 activ, IDE cell activ)
CN(C(=O)c1ccno1)c1nnc(-c2cnccn2)s1	none
Cc1ccnc(NC(=O)c2ccc(Cl)s2)c1	none
COc1ccc(C(CNC(=O)C(C)c2ccc3cc(OC)ccc3c2)N(C)C)cc1 (configuration not stated)	none
CCOc1cc(C)c(-c2onc(C(F)(F)F)c2-c2csc(C)n2)c(O)c1	ANO1 block 100
C#CCOCCOCCOCCNc1nc(N2CCOCC2)nc(N2CCN(C(=O)CCCCCCCCCCNC(=O)[C@H]([C@@H](C)CC)n3cc(CCCCN=C(N)N)nn3)CC2)n1	none
Cc1cc2oc(=O)cc(Cn3ccnc3)c2cc1Cl	none
O=C(/C=C/c1cccc(C(F)(F)F)c1)Nc1cccc(C(F)(F)F)c1	ANO1 activ -7.2, ANO1 block 100
Cc1cc(O)ccc1NC(=O)c1ccccc1	none
COC(=O)CSc1nc2sc3c(c2c(=O)n1C1CCCCC1)CCN(C)C3	CHT allo act 8.8 (no result: ANO1 activ, IDE cell activ)
COc1ccc(S(=O)(=O)C(C#N)c2nc3ccccc3nc2N2CCCCC2)cc1 (configuration not stated)	ANO1 block 100
O=C(Nc1nc2ccccc2n1CCN1CCCCC1)C1CCCCC1	ANO1 block 25
CCCC(=O)O[C@]1(C(=O)COC(C)=O)CC[C@H]2[C@@H]3C[C@H](F)C4=CC(=O)C=C[C@]4(C)[C@@]3(F)[C@@H](O)C[C@@]21C	CHT block -5
CCCCNc1ccc(C(CC(N)=O)NC(=O)c2ccccc2)cc1[N+](=O)[O-] (configuration not stated)	none
Cc1ccc(S(=O)(=O)C(C#N)c2nc3ccccc3nc2N2CCC(C)CC2)cc1 (configuration not stated)	none (no result: CHT block, CHT allo act, ANO1 block, IDE inh)
CCOc1cc(/C=C(\C#N)C(=O)Nc2cccc(C(=O)O)c2)ccc1OCc1ccccc1Cl	ANO1 block 100
CC1(C)Cc2c(sc(NC(=O)C(C)(C)C)c2C#N)C(C)(C)N1	none
CC12CCC(=O)N1C(C(=O)NCCc1ccc(S(N)(=O)=O)cc1)CS2 (configuration not stated)	none
O=C(O)CN1C(=O)/C(=C/c2ccc(N3CCCCC3)o2)SC1=S	none
Cc1onc(-c2c(Cl)cccc2Cl)c1C(O)c1ccccc1 (configuration not stated)	none
CCNS(=O)(=O)c1ccc(CCC(=O)N2CCN(Cc3ccccc3)CC2)cc1	none
CN(C)c1ccc(P(=O)(OCc2ccccc2)C(O)c2ccncc2)cc1 (configuration not stated)	ANO1 block 25
O=C(CCN1C(=O)NC2(CCCC2)C1=O)Nc1cccc(S(=O)(=O)N2CCOCC2)c1	none (no result: CHT block, CHT allo act, ANO1 block)
CN(C)S(=O)(=O)c1cccc(NC(=O)c2ccc(COc3ccccc3)cc2)c1	ANO1 block 25
Cc1ccc(/C=C2\SC(N3CCCC3)=NC2=O)cc1	none (no result: ANO1 activ, IDE cell activ)
CC(C)N(Cc1ccccc1)C(=O)CN1C(=O)NC2(CCCCCC2)C1=O	none (no result: CHT block, CHT allo act, ANO1 block)
COc1ccc(Cl)cc1NS(=O)(=O)c1cccc(C(=O)NC2CCN(Cc3ccccc3)CC2)c1	none (no result: CHT block, CHT allo act, ANO1 block, IDE inh)
N#CC(C#N)=NNc1ccc([N+](=O)[O-])cc1	ANO1 block 100
O=C(c1cccc(S(=O)(=O)N2CCN(c3ccc(F)cc3)CC2)c1)N1CCCC(C(F)(F)F)C1 (configuration not stated)	ANO1 block 25
CC(NC(=O)CN(C)CC(=O)Nc1cccc(F)c1)c1ccccc1 (configuration not stated)	none (no result: CHT block, CHT allo act, ANO1 block)
COC(=O)C(Cc1ccc(OC(=O)c2ccc(C(F)(F)F)cc2)cc1)N1Cc2ccccc2C1=O (configuration not stated)	ANO1 block 100
Cc1ccc(C2=NC(=O)/C(=C/c3cc(O)c(O)c(Br)c3)S2)cc1	ANO1 activ -6 (no result: CHT block, CHT allo act, ANO1 block, IDE inh)
COc1ccc(-c2cc(N)n(S(=O)(=O)c3c(F)c(F)c(F)c(F)c3F)n2)cc1OC	CHT block -7.7, ANO1 block 100
CC(C)CNC(=O)C(=O)Nc1cc2c3c(c1)C(C)C(=O)N3CCC2 (configuration not stated)	none
CC(Sc1nnc(-c2ccc(Cl)cc2)n1N)C(=O)NCC1CCCO1 (configuration not stated)	none
CN(C)CCCNS(=O)(=O)c1ccc(NC2CCCCCC2)c([N+](=O)[O-])c1	none
Cc1nn(-c2ccccc2)c(C)c1/C=N/NC(=O)c1cc(C23CC4CC(CC(C4)C2)C3)[nH]n1	CHT block -8.5
CCOc1cc(/C=C(\C#N)C(=O)Nc2cccc(C(=O)O)c2)cc(Br)c1OC(=O)c1ccc(OC)cc1	ANO1 block 100
CC(C)C(NC(=O)c1ccc2c(c1)OCO2)C(=O)N/N=C/c1cccs1 (configuration not stated)	none
CN(C)c1ccc(-c2noc(C3CCN(C(=O)Nc4ccc(Cl)cc4)CC3)n2)cc1	ANO1 activ -4.63
COc1cccc(-c2nc(C=O)cs2)c1	CHT block -4.99
